Most compounds without a hit are left out; they make up all but 19% or so of the library.
Pf growth 96h: Primary qHTS for delayed death inhibitors of the malarial parasite plastid, 96 hour incubation; P. falciparum luciferase reporter growth, 96 h; Potency, µM (doses to about 28.7 µM), for inactives: top-dose activity change, negative = inhibition, actives largely listed as inhibitors; hit rate 6.9% among 320,000; AID 504834, 2011; further: potency means the concentration at half of the fitted maximal effect; on the % scale 0 is the no-effect control and ±100 the full control effect
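Compounds incubated with erythrocytes infected by luciferase-expressing P. falciparum (2% hematocrit, 0.05% parasitemia final) for 96 hours, 37 C in 5% CO2. Growth inhibition scored as decreased luciferase luminescence.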
LASV entry inh: qHTS for Inhibitors of binding or entry into cells for Lassa Virus | Potency, µM (titrated, usually from 37.9 µM), for the others: at the top dose activity change, negative = inhibition, actives largely listed as inhibitors | Lassa virus pseudotype entry inhibition, cell reporter | hit rate 1.2% among 300,000; calls by dose curve; tested in HEK293 cells; further: potency means the concentration at half of the fitted maximal effect; on the % scale 0 is the no-effect control and ±100 the full control effect; nearly all actives have a fitted effect of over 50% in size
Pf growth 48h: Primary qHTS for delayed death inhibitors of the malarial parasite plastid, 48 hour incubation. P. falciparum luciferase growth in erythrocytes, 48 h. Potency, µM (highest dose often 28.7 µM), for the others: at the top dose activity change, negative = inhibition, usual class: inhibitors. hit rate 5.9% among 310,000; further: potency means the concentration at half of the fitted maximal effect; on the % scale 0 is the no-effect control and ±100 the full control effect
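Cell-based growth assay: transgenic P. falciparum expressing firefly luciferase, cultured in red cells within RPMI 1640 containing 0.5% w/v Albumax, 24 mM bicarbonate and gentamycin. A drop in luciferase activity indicates inhibition.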
Shiga toxin inh: A qHTS for Small Molecule Inhibitors of Shiga Toxin; inhibition, % at 38.7 µM; Vero cells, Shiga toxin protein synthesis inhibition reporter; hit rate 9.2% among 290,000; in the data active means inhibition mostly above about 28%, no sharp cut-off; inactive means mostly below about 43%; further: 0% is about no effect
Marburg entry inh: qHTS for inhibitors of binding or entry into cells for Marburg Virus; hit rate 1.8% among 300,000; Marburg virus pseudotyped entry inhibition, cell reporter; Potency, µM (top dose mostly 37.8 µM), for the others: at the top dose activity change, negative = inhibition, most hits filed as inhibitors; calls by dose curve; tested in HEK293 cells; further: potency means the concentration at half of the fitted maximal effect; on the % scale 0 is the no-effect control and ±100 the full control effect
Cycloheximide cs: Cycloheximide Counterscreen for Small Molecule Inhibitors of Shiga Toxin | cell reporter, cycloheximide protein synthesis inhibition counterscreen | max response, % | hit rate 12% among 300,000 | AID 2314, 2010; in the data active means max response mostly above about 13%, no sharp cut-off; inactive means mostly below about 14%; further: read at 38.3 µM for the half of the compounds with a filed dose; 0% is about no effect
Starred values were filed as active, the others as inactive; u = inconclusive; x = no result given; + = active, no number; [ ] = another dose, or the depositor's remark. Unless noted, the call rests on the fitted dose curve; in most records, active means well fitted inhibition curve with a large enough effect; inconclusive means small, poorly fitted or top-dose-only effect, or another doubt; inactive means no such curve, though single readings can be large or run the other way.

SMILES | Pf growth 96h | LASV entry inh | Pf growth 48h | Shiga toxin inh | Marburg entry inh | Cycloheximide cs
COc1ccc(NC(=O)CN(C)C(=O)c2ccc3c(c2)NC(=O)CS3)cc1 | 29% | x | 40% | x | x | x
Cc1ccc(NC(=O)c2ccc(CSc3nnc(C)s3)cc2)cc1 | 462% | u | 109% | 140* | u | 55*
CCCCN(CCCC)c1nc(-c2ccccc2)nc2ccccc12 | x | -2%[46.1 µM] | x | x | x | x
c1ccc(-c2nnc(N3CCN(c4ccccn4)CC3)c3ccccc23)cc1 | x | u | 7.4µM* | -2 | -52% | 8
O=C(Oc1ccccc1)c1cc2ccccc2o1 | x | 0% | 11% | 12 | -6% | 8
COc1ccc(C(C)=O)cc1COc1ncnc2ccccc12 | -12% | u | 20% | 5 | 1%[46.1 µM] | -1
Cc1[nH]c2c(ccc3cccnc32)c1C | 19% | 4% | 18% | 41* | 0%[14.2 µM] | 17*
COc1cccc(C(=O)Nc2ccc(C(=O)NCC3CCCO3)cc2)c1 (stereo not given) | x | 13%[46.1 µM] | x | x | -20%[46.1 µM] | x
CN(C)c1ccnc(NCc2ccccc2)c1C#N | x | 16% | 9% | 55* | 23% | 30*
Cc1cccc(NC(=O)CCCN2C(=O)C3CC=CCC3C2=O)c1 (stereo not given) | 56% | x | 7% | 8 | x | 14
O=C(NC(=S)Nc1ccccc1Cl)c1csnn1 | 57% | 17% | 48% | 42* | 24% | 38*
CC(=O)Nc1cccc(-n2c(=O)n(Cc3ccccc3)c(=O)c3[nH]cnc32)c1 | -8% | x | -10% | -6 | x | -3
Cc1ccc2sc(-c3ccc(NC(=O)/C=C\C(=O)O)cc3)nc2c1 | u | u | 364% | 112* | u | 40*
COC(=O)N/N=C/c1cn(CCOc2ccccc2)c2ccccc12 | 1% | u | 1% | 78* | u | 46*
COc1ccc(C2C(C(=O)N3CCN(c4ccccn4)CC3)CCC(=O)N2c2ccc(OC)cc2)cc1 (stereo not given) | 9% | -9%[46.1 µM] | -5% | 7 | -2%[46.1 µM] | 1
Cc1ccc(S(=O)(=O)Cc2ccccc2Cl)cc1 | u | u | -5% | -5 | u | -3
Cc1c(CCOC(=O)c2cc([N+](=O)[O-])cc([N+](=O)[O-])c2)sc[n+]1CC(=O)c1ccc(Br)cc1 | u | -9% | u | 29 | u | 7
COc1cc([C@@H]2Oc3cc(C4Oc5cc(O)cc(O)c5C(=O)[C@H]4O)ccc3O[C@H]2CO)ccc1O (stereo not given in full) | 13µM* | x | 10µM* | x | x | x
COc1cccc(C(=O)/C=C/Nc2ccc(NC(C)=O)cc2)c1 | 12% | u | 95% | 60 | -23% | 42*
O=C(CNC(=O)c1ccccc1)Nc1cccc(C(F)(F)F)c1 | 28% | -6% | 29% | -6 | -5% | -2
CCOC(=O)c1ccc(N=c2sc(C(=O)OC)cc(=O)n2Cc2ccco2)cc1 | u | u | u | -6 | u | -3
CCC(C)NC(=O)CSc1nc2cc3c(cc2c(=O)n1CCCC(=O)NCc1ccc2c(c1)OCO2)OCO3 (stereo not given) | x | 1%[46.1 µM] | x | x | x | x
CCOC(=O)c1c(C)n(C)c2cc(-c3ccc(F)cc3)c(O)cc12 | -22% | 11% | 7.4µM* | -18 | 17% | 1
CCc1ccc(-c2cc(C)no2)cc1S(=O)(=O)N1CCN(c2ccc(C(C)=O)cc2)CC1 | -1% | u | u | -5 | u | -6
CC(=O)Oc1ccc2occ(-c3ccccc3)c2c1 | u | x | 47% | 125* | x | 25*
SMILES | Pf growth 96h | LASV entry inh | Pf growth 48h | Shiga toxin inh | Marburg entry inh | Cycloheximide cs
COc1ccc(S(=O)(=O)Nc2cccc(C(C)=O)c2)cc1Br | 21% | u | 9% | -12 | 3%[46.1 µM] | -6
CC1CCc2c(sc(NC(=O)Cn3cnc([N+](=O)[O-])n3)c2C(N)=O)C1 (stereo not given) | 28% | x | 3% | -11 | x | -6
COc1ccc2[nH]c3c(c2c1)CN(C)CC3 | 20% | 10% | 32% | -7 | 3% | -5
CC(=O)O[C@H]1C(=O)[C@@]2(C)C([C@H](OC(=O)c3ccccc3)[C@]3(O)C[C@H](O)C(C)=C1C3(C)C)[C@]1(OC(C)=O)CO[C@@H]1C[C@H]2O (stereo not given in full) | 4% | x | 43% | -2 | x | -2
CCOc1cc(/C=N/Nc2cc(C)nc(-n3nc(C)cc3C)n2)ccc1O | 1.7µM* | x | 0.37µM* | 1 | x | -1
CCOC(=O)C(CC)Sc1ncnc2nc[nH]c12 (stereo not given) | 10µM* | 23% | -24% | -4 | 13% | 9
CC(=O)Nc1ccc(S(=O)(=O)N2CCN(c3cc(C)ccc3C)CC2)cc1 | 13µM* | -30% | -20% | -13 | -22% | -5
CC(C)c1ccc(C2CC(c3ccc(Br)cc3)=NN2C(N)=S)cc1 (stereo not given) | u | u | u | + | u | 19
CCOc1ccc(/C=N/NC(=O)Nc2ccccc2)cc1 | 186% | u | 184% | 69* | u | 41*
CCCCCN(C(=O)NC(=O)Nc1ccc(C)cc1)S(=O)(=O)c1ccccc1 | 61% | 16% | 26% | 3 | 10% | 20*
COC(=O)c1cc(NC(=O)c2cccc(F)c2)cc(C(=O)OC)c1 | u | -18%[46.1 µM] | -6%[5.75 µM] | 10 | 7%[46.1 µM] | -2
CC(C)c1ccccc1NC(=O)COC(=O)c1cccnc1 | 13µM* | 17% | -10% | 2 | -6%[46.1 µM] | -6
O=C(CSc1nnc(-c2cccs2)n1Cc1ccccc1)NCc1ccc2c(c1)OCO2 | u | 23% | x | -7 | 7% | 10
CN1C(=O)c2ccccc2NC(=O)C1Cc1ccccc1 (stereo not given) | 12µM* | x | 7% | -10 | x | 1
Cc1ccc(-c2nc(N/N=C/c3cccnc3)c3ccccc3n2)cc1 | u | u | x | 22 | u | 20*
O=c1nc(Nc2ccccc2)oc2ccccc12 | 88% | -9% | 73% | 53* | -28%[46.1 µM] | 38*
CCc1ccc(NC(=O)C(C)OC(=O)/C=C/c2ccc(O)c(OC)c2)cc1 (stereo not given) | x | -26% | x | x | u | x
CC(C)C(NC(=O)C1CCCCC1)C(=O)N1CCN(c2ccc(F)cc2)CC1 (stereo not given) | 3% | 3% | -21% | -5 | -6% | -5
COC(=O)C1=C(c2ccc(OC(F)(F)F)cc2)C[C@@H]2CC[C@H]1N2C(=O)NCCOc1ccccc1Cl | u | x | 10µM* | x | x | x
COc1ccc(CC(=O)N/N=C(\C)c2ccc(Br)s2)cc1 | x | 19% | x | x | u | x
CN(C)CCCC(C)(O)C(C)(C)c1ccccc1 (stereo not given) | -1% | 16% | -13% | 14 | 5% | -1
CN(C)/C=C1\SC(=S)N(c2ccc(F)cc2)C1=O | 81% | x | u | 32 | 6% | 33*

Assay outcomes deposited in PubChem BioAssay by National Center for Advancing Translational Sciences (NCATS).
